# PubChem BioAssay (EPA / NIEHS)
# Results filed as inconclusive are left out. The source made the active and inactive calls. How the source made its calls: active means hit-call score of the fitted dose curve at least 0.9, where 1 is the maximum; inconclusive means response in the unintended direction; inactive means score below 0.9.
# Biological target: zebrafish Thyroid Hormone Receptor beta (TRb), thrb (gene 30607) (UniProt Q9PVE4)
# Test: ATG_zfTRb_XSP2: Attagene TRANS-FACTORIAL Multi-Species (XSP1) HepG2 Assay for zebrafish Thyroid Hormone Receptor beta (TRb) (AID 2283836)
# How it was run: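 Reporter transcripts measured by RT-PCR, 6-FAM labelling, HpaI digestion and capillary electrophoresis after 24 h chemical exposure. Human HepG2 cells carry an exogenous zebrafish TRb-GAL4 chimera; medium included 3 nM 6-alpha-fluorotestosterone plus 1.5 nM norgestrel.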
# Chain of zebrafish Thyroid Hormone Receptor beta (TRb), thrb (gene 30607) (Q9PVE4 whole entry, looked up): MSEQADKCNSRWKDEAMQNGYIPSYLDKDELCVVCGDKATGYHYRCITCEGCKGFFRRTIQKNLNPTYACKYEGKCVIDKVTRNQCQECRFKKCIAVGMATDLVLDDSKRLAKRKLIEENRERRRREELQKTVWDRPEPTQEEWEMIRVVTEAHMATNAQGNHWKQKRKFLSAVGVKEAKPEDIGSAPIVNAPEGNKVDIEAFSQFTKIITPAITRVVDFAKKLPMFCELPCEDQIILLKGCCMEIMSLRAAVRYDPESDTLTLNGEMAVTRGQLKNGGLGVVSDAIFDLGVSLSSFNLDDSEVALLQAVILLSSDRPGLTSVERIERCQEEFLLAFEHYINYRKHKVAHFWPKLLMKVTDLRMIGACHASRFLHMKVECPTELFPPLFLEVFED
row,SMILES,outcome
1,C(=C(c1ccccc1)c1ccccc1)c1ccccc1,inactive
2,c1ccc(B(c2ccccc2)c2ccccc2)cc1,inactive
3,C#C[C@]1(O)CC[C@H]2[C@@H]3CCc4cc(OC)ccc4[C@H]3CC[C@@]21C,inactive
4,O=C(OCCOCCOCCOC(=O)c1ccccc1)c1ccccc1,inactive

# Biological target: human Thyroid hormone Receptor alpha (TRa), THRA (gene 7067) (UniProt P10827)
# Test: ATG_hTRa_XSP2: Attagene TRANS-FACTORIAL Multi-Species (XSP2) HepG2 Assay for human Thyroid hormone Receptor alpha (TRa) (AID 2283838)
# How it was run: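 Reporter transcripts were read by RT-PCR with fluorescent primer extension, HpaI digestion and capillary electrophoresis. These came from HepG2 cells carrying multiplexed TRa-Gal4 TRANS constructs, harvested 24 hours after dosing. The medium also held 6-alpha-fluorotestosterone (3 nM) and norgestrel (1.5 nM), and increases were fitted against DMSO.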
# Chain of human Thyroid hormone Receptor alpha (TRa), THRA (gene 7067) (P10827 whole entry, looked up): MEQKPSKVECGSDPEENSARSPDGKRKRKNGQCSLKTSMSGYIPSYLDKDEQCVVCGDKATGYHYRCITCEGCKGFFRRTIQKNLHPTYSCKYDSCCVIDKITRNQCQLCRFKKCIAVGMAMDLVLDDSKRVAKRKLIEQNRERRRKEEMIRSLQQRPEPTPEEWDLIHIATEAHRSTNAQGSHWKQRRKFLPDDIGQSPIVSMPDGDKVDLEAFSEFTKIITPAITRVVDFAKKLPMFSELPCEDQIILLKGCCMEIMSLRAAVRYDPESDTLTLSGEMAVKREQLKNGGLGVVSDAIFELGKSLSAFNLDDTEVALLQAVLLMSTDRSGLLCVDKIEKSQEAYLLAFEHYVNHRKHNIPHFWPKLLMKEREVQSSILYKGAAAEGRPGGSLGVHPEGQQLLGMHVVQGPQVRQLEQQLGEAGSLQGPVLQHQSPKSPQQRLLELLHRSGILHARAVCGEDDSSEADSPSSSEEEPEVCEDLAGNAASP
row,SMILES,outcome
1,C(=C(c1ccccc1)c1ccccc1)c1ccccc1,inactive
2,c1ccc(B(c2ccccc2)c2ccccc2)cc1,inactive
3,C#C[C@]1(O)CC[C@H]2[C@@H]3CCc4cc(OC)ccc4[C@H]3CC[C@@]21C,inactive
4,O=C(OCCOCCOCCOC(=O)c1ccccc1)c1ccccc1,inactive

# Biological target: frog Thyroid hormone Receptor alpha (TRa), thra-a (gene 397942) (UniProt P15204)
# Test: ATG_frTRa_XSP2: Attagene TRANS-FACTORIAL Multi-Species (XSP2) HepG2 Assay for frog Thyroid hormone Receptor alpha (TRa) (AID 2283839)
# How it was run: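 Chimeric frog TRα-GAL4 activity in human liver cells measures reporter transcript induction 24 h post-dose. Detection uses RT-PCR, HpaI-digested labelled products and fluorescence capillary electrophoresis; DMSO serves as negative control.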
# Chain of frog Thyroid hormone Receptor alpha (TRa), thra-a (gene 397942) (P15204 whole entry, looked up): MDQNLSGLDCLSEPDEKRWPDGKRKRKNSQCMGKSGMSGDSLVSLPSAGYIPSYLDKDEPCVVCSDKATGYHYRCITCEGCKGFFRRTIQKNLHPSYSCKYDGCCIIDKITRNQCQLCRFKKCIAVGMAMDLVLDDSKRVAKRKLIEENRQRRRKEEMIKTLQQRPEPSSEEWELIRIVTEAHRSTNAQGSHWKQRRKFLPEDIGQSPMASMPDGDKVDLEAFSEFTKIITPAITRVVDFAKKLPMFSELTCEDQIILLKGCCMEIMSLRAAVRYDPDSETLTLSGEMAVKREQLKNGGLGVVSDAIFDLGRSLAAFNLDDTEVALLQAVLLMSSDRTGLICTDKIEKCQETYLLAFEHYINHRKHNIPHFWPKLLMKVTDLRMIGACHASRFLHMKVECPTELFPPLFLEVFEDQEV
row,SMILES,outcome
1,C(=C(c1ccccc1)c1ccccc1)c1ccccc1,inactive
2,c1ccc(B(c2ccccc2)c2ccccc2)cc1,inactive
3,C#C[C@]1(O)CC[C@H]2[C@@H]3CCc4cc(OC)ccc4[C@H]3CC[C@@]21C,inactive
4,O=C(OCCOCCOCCOC(=O)c1ccccc1)c1ccccc1,inactive

# Biological target: human Thyroid hormone Receptor beta (TRb), THRB (gene 7068) (UniProt P10828)
# Test: ATG_hTRb_XSP2: Attagene TRANS-FACTORIAL Multi-Species (XSP2) HepG2 Assay for human Thyroid hormone Receptor beta (TRb) (AID 2283840);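 further: actives raise reporter mRNA so potency reflects agonist-like gain of signal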
# How it was run: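 Gain-of-signal reporter transcription, referenced to DMSO, was measured in transiently transfected HepG2 after 24 h exposure; labeled RT-PCR products were resolved by capillary electrophoresis. Assay medium included 3 nM 6-alpha-fluorotestosterone and 1.5 nM norgestrel.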
# Chain of human Thyroid hormone Receptor beta (TRb), THRB (gene 7068) (P10828 whole entry, looked up): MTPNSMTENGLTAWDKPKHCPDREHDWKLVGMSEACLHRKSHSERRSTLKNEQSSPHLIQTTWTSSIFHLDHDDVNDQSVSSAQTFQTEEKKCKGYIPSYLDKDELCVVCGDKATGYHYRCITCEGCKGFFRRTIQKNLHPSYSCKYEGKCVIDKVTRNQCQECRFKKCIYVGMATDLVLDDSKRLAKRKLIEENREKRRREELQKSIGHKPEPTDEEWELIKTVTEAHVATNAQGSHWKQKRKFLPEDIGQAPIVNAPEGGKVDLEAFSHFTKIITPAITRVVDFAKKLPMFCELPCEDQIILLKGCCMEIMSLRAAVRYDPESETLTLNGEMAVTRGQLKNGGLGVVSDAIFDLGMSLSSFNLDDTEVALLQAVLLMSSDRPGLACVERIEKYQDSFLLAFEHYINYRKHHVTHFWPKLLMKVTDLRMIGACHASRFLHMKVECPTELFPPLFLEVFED
SMILES,outcome,AC50
C(=C(c1ccccc1)c1ccccc1)c1ccccc1,inactive,
c1ccc(B(c2ccccc2)c2ccccc2)cc1,inactive,
C#C[C@]1(O)CC[C@H]2[C@@H]3CCc4cc(OC)ccc4[C@H]3CC[C@@]21C,,0.0262 µM (active)
O=C(OCCOCCOCCOC(=O)c1ccccc1)c1ccccc1,inactive,

# System: Sodium/Iodide Symporter (NIS), SLC5A5 (gene 6528)
# Test: CPHEA_Stoker_NIS_Inhibition_RAIU: CPHEA's Radioactive Iodide Uptake (RAIU) Assay for Sodium/Iodide Symporter (NIS) Inhibition, Stoker and Laws Labs (AID 2283841)
# How it was run: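 Iodide uptake through human NIS is measured in an engineered HEK293T line. Cells take up 125I (329pM final) for 2 hours at room temperature alongside chemicals at 0.001–100uM. Retained radioactivity is counted, and the signal is expressed against DMSO controls.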
SMILES,AC50,outcome
O=C(O)C(F)(F)C(F)(F)C(F)(F)C(F)(F)C(F)(F)C(F)(F)C(F)(F)C(F)(F)C(F)(F)C(F)F,21.7 µM (active),
FC(F)(F)C(F)(F)C(F)(F)C(F)(F)C(F)(F)CCI,13.3 µM (active),
O=C(O)C(F)(F)C(F)(F)C(F)(F)C(F)(F)C(F)(F)C(F)(F)C(F)(F)C(F)(F)Cl,33.6 µM (active),
C=CC(=O)OCC(F)(F)C(F)(F)C(F)(F)C(F)(F)C(F)(F)C(F)(F)C(F)(F)F,,inactive
O=C(O)C(F)(F)C(F)(F)C(F)(F)C(F)(F)C(F)(F)C(F)(F)C(F)(F)C(F)(F)C(F)(F)C(F)(F)C(F)(F)C(F)(F)C(F)(F)F,,inactive
FC(F)(F)C(F)(F)C(F)(F)N(C(F)(F)C(F)(F)C(F)(F)F)C(F)(F)C(F)(F)C(F)(F)F,,inactive
C(=C(c1ccccc1)c1ccccc1)c1ccccc1,,inactive
CCCCCCOC(=O)c1ccccc1O,,inactive
C=C(C)C(=O)OCC(F)(F)C(F)(F)C(F)(F)C(F)(F)C(F)(F)C(F)(F)C(F)(F)F,,inactive
C=CC(=O)OCC(F)(F)C(F)(F)C(F)(F)C(F)(F)COC(=O)C=C,,inactive
O=S(=O)(O)C(F)(F)C(F)(F)C(F)(F)C(F)(F)C(F)(F)C(F)(F)C(F)(F)F,2.31 µM (active),
O=C(CC(=O)C(F)(F)C(F)(F)F)C(F)(F)F,9.92 µM (active),
O=C(O)C(F)(F)C(F)(F)C(F)(F)C(F)(F)C(F)(F)C(F)(F)C(F)(F)C(F)(F)C(F)(F)C(F)(F)C(F)(F)C(F)(F)F,,inactive
O=S(=O)(OCCOC(F)(F)F)C(F)(F)F,,inactive
OCCCC(F)(F)C(F)(F)C(F)(F)C(F)(F)C(F)(F)C(F)(F)C(F)(F)F,,inactive
Cc1ccc(S(=O)(=O)OCC(F)(F)C(F)(F)C(F)(F)C(F)(F)C(F)(F)C(F)F)cc1,,inactive
OCC(F)(F)C(F)(F)C(F)(F)C(F)(F)C(F)(F)C(F)F,,inactive
FC(F)(F)C(F)(F)C(F)(F)C(F)(F)CCI,,inactive
O=C(OCCOCCOCCOC(=O)c1ccccc1)c1ccccc1,,inactive
OCC(F)(F)C(F)(F)C(F)(F)C(F)(F)C(F)(F)C(F)(F)F,,inactive
